This is an account of results in PubChem BioAssay.

SMILES strings stand for the structures.

A short description of this assay: calcein-AM signal in unstimulated myeloma cells – cell-based, calcein-AM fluorescence, 48 h, PK04 Diversity Set, profiling panel (AID 1166).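 Note: cells grown under basal conditions without added stimulus; test concentration not given here.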 Particulars: RPMI8226 myeloma viability, higher = more signal.
`COC(=O)c1c(CC[C@@H](CO)NC(=O)N2CCC[C@H]2Cn2cc(-c3ccccn3)nn2)oc(C(C)=O)c1C(=O)OC`: the z-score is 1.18.

As for `CCN(CC)c1ccc(N2CC=CC34O[C@@H]5/C=C\CCCOC(=O)C5[C@H]3C(=O)N(CCO)[C@@H]4C2=O)cc1` (stereo partly specified), the z-score is -0.509.

Regarding `CCOC(=O)C1=CCC(c2ccccc2)N(S(=O)(=O)CC[Si](C)(C)C)C1` (stereo unspecified), the z-score is 0.582.

Consider `NCCCCCNC(=O)[C@@H]1C[C@@H]2C(=O)NCC(=O)N2[C@@H]1c1ccc(O)cc1`, for which the z-score is 0.895.

`CC(C)(C)OC(=O)CC[C@]1(C(=O)O)N=C(c2ccc(OCCCO)cc2)O[C@H]1c1ccccc1N=[N+]=[N-]`: the z-score is -0.24.

As for `O=C1C2C=CC(C(O)C(c3ccccc3)c3ccccc3)N(n3cnnc3)C2C(=O)N1Cc1ccccc1` (stereo unspecified), the z-score is -0.23.

Turning to `COc1ccc([Si](C)(C)[C@H]2[C@H](CCn3cc([C@H](O)c4ccccc4)nn3)O[C@@]3(C(=O)N(Cc4cccc(N5CCOC5=O)c4)c4ccccc43)[C@@H]2C)cc1`, the z-score is -0.332.

In the case of `COCCOC(=O)N1C(=O)[C@@]2(c3cc(C#Cc4ccc(OC)cc4)ccc31)[C@H](C(N)=O)[C@H]1C(=O)O[C@H](c3ccccc3)[C@H](c3ccccc3)N1[C@@H]2c1ccccc1OCCO`, the z-score was -3.94.

With `CC(CO)N1C(=O)[C@@H]2C3C(=O)OCCC/C=C\[C@H]3OC23C=CCN(c2ccc4ccccc4c2)C(=O)[C@@H]13` (stereo partly specified), the z-score is 0.931.

On to `O=C1NC(=O)C2C1C=CC(C(O)C(c1ccccc1)c1ccccc1)N2Nc1ccc(Cl)cc1Cl` (stereo unspecified), for which the z-score was -4.14.

In the case of `CC(=O)n1cc(C(O)C2C=CC3C(=O)N(C)C(=O)C3N2Nc2ccccc2)c2ccccc21` (stereo unspecified), the z-score is -1.25.
